Laboratory results as given in PubChem BioAssay AID777 (Sanford-Burnham Center for Chemical Genomics, 2007).
Hit rate of the full screen: of about 96,000 compounds, about 19,000 (20%) were called active. A selection follows. Values without a mark were called inactive.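 The calls were made as follows: active = blocking of liver enzyme CYP2C9 beyond about 50% at 5 µM (limit read from the data); inactive = the rest.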

These compounds were tested against Cytochrome P450 2C9 (Homo sapiens) (UniProt P11712) (assay: blockers of cytochrome P450 2C9 activity – biochemical, luminescence, ADME assay, primary screen (AID 777)). Conditions: CYP2C9 Supersomes, luciferin-H conversion, at 5 µM, hits give high values.
Cytochrome P450 2C9 (Homo sapiens), sequence (P11712 whole entry, looked up): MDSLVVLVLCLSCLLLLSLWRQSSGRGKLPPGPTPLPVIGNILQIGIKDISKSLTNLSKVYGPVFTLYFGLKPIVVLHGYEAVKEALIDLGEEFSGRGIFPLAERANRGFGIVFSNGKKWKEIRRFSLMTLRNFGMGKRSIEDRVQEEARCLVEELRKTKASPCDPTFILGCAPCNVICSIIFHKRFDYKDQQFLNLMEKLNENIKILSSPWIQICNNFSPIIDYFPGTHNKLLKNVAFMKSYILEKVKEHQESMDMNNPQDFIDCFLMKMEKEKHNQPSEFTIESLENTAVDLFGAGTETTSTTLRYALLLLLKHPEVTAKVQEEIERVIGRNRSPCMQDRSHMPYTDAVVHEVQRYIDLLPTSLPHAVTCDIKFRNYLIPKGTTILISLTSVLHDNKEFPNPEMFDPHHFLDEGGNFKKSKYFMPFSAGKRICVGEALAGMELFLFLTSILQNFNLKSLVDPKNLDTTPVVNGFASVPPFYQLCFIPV

SMILES	inhibition
Cc1ccc(F)c(NC(=O)CCc2ccccc2)c1	-15.7%
Cc1ccc(C(c2sc3nc(C)nn3c2O)N2CCN(c3ccccc3)CC2)cc1 (stereo unspecified)	36%
Cn1c2c(c(=O)n(C)c1=O)CN(Cc1ccco1)CN2	-11.6%
COC(=O)C1=C(C)NC(=O)NC1/C=C/c1ccccc1 (stereo unspecified)	-0.6%
O=C(c1ccccc1)N1CCN(c2ccc([N+](=O)[O-])c(NCc3ccco3)c2)CC1	87.1% (active)
COc1ccc(OCc2ccc(-c3nc4ccccc4c(=O)n3N)o2)cc1	45.5%
COc1ccccc1N=C1SC(C)CN1C(=O)C1CCC1 (stereo unspecified)	-6.6%
O=C(c1cn(-c2ccccc2)nc1-c1cccnc1)N1CCCCC1	52.5% (active)
COc1ccc(OC)c(S(=O)(=O)N(C)CC(=O)N2CCN(c3ccccc3)CC2)c1	78.3% (active)
COc1ccc(CN2C(=O)CN=C2Nc2ccc(C)cc2C)cc1	31.5%
COc1ccc(C2C(C#N)=C(N)Oc3cc(N)ccc32)cc1OC (stereo unspecified)	85.7% (active)
Cc1ccccc1NC(=O)C(C)c1ccc(-c2ccccc2)c(F)c1 (stereo unspecified)	67.2% (active)
O=C(Nc1ncc2c(n1)CC(c1ccco1)CC2=O)c1ccc(Cl)cc1 (stereo unspecified)	31.2%
CCOC(=O)c1nc(C)n(-c2ccc(Cl)cc2Cl)n1	-0.6%
O=c1cc(O)nc(SCc2ccccc2Cl)[nH]1	37%
CCC(C(=O)Nc1ncccn1)(C(F)(F)F)C(F)(F)F	-8.6%
COCCNC(=O)C(c1ccc(C)o1)N(Cc1cccs1)C(=O)c1snc(C(N)=O)c1N (stereo unspecified)	3.7%
O=C(CNCCO)NC12CC3CC(CC(C3)C1)C2	-6%
O=C(CSc1nnc(-c2ccco2)n1-c1ccccc1)NCCc1ccccc1	30.9%
CCCS(=O)(=O)N1CCCC(C(=O)NCCN2CCCCC2C)C1 (stereo unspecified)	-5.4%
O=S(=O)(c1ccc(OCC(O)CN2CCN(c3ccccc3Cl)CC2)cc1)N1CCOCC1 (stereo unspecified)	28.3%
O=C1CC(Sc2ncn[nH]2)C(=O)N1c1ccccc1 (stereo unspecified)	-21.9%
COc1ccc(N2CCN(Cc3cc(=O)oc4ccc5ccccc5c34)CC2)cc1	22.6%
O=C(NCC1CCC(C(=O)O)CC1)OCc1ccccc1 (stereo unspecified)	-10.5%
O=C(Cc1ccccc1)N/N=C/c1ccc(Cl)cc1Cl	23.1%
Cc1ccc(O)c(NC(=O)COc2cc(C)ccc2C)c1	-59.4%

SMILES	inhibition
CCOC(=O)N1CCC(Nc2c(NCCN3CCN(c4cccc(Cl)c4)CC3)c(=O)c2=O)CC1	0.8%
CC(C)(C)Cc1nnc(NC(=O)c2cc(-c3ccccc3)nc3ccccc23)s1	11.3%
COc1ccc(-c2nc(CS(=O)CC(=O)NCc3cccnc3)c(C)o2)cc1OC (stereo unspecified)	47.2%
CCCCCOC(=O)NCCOC(=O)Nc1ccc(C(=O)OCC)cc1	48%
O=C(Nc1ccc(Sc2ccc(Br)cc2)cc1)c1ccco1	3.3%
O=C(CCn1c(SCC(=O)c2ccccc2)nc2ccccc2c1=O)NCc1ccc(F)cc1	91.5% (active)
Cc1ccc2cc(CCNC(=O)c3ccc4c(c3)OCO4)c(=O)[nH]c2c1	31.9%
c1ccc(-c2oc3ncnc(N4CCOCC4)c3c2-c2ccccc2)cc1	18.1%
COc1ccccc1N1CCN(C(=O)c2cc(-c3ccc(Br)cc3)on2)CC1	-12%
Cc1cccc(NC(=O)CSc2nnc(NC(=O)CN3CCOCC3)s2)c1	10.9%
CSC1=N/C(=C\C=C\c2cccs2)C(=O)S1	-10.5%
CCOC(=O)C1CCCN(C(=O)C2CCN(c3nnc(-n4cccc4)s3)CC2)C1 (stereo unspecified)	25.6%
Cc1ccc(C(=O)NCC2CCCO2)o1 (stereo unspecified)	2.8%
Cc1ccc(NC2(C#N)C(=O)Nc3ccccc32)cc1 (stereo unspecified)	-24.6%
Cn1c(=N)n(CC(O)c2ccccc2)c2ccccc21 (stereo unspecified)	-27.2%
CSc1cccc(NC(=O)CSc2ccccc2)c1	73.2% (active)
COc1ccc(/C(N)=N/OC(=O)Oc2ccccc2)cc1	21.5%
O=C(c1cc2c(s1)CCC2)N1CCN(c2ccccc2)CC1	54.4% (active)
CSc1ccc(C#N)cc1NC(=O)c1cccc(Cl)c1	18.2%
CC(=O)c1cc2c(cc1NC(=O)CN1CCCCCC1)OCO2	0.4%
Cc1cc(N2CCN(S(=O)(=O)c3ccc(C)c(C)c3)CC2)c2ccccc2n1	89.9% (active)
c1cnn(-c2cc(N3CCOCC3)ncn2)c1	-3.4%
NC(=O)COc1ccc(/C=N/NC(=O)C2CCCN2S(=O)(=O)c2ccc(Cl)cc2)cc1 (stereo unspecified)	67.3% (active)
O=C(c1ccco1)N1CCN(C(=O)C2c3ccccc3Oc3ccccc32)CC1	58.3% (active)
COCC(C)n1c(SCc2ccc(C(=O)OC)o2)nc2ccccc2c1=O (stereo unspecified)	52.9% (active)
Cc1ccc(S(=O)(=O)NCCSC(C)(C)C)cc1	23.6%

SMILES	inhibition
CCOc1ccc(-c2nc(C)sc2CC(=O)O)cc1	-0.3%
O=C(CN1C(=O)C2C3C=CC(C3)C2C1=O)NCC1COc2ccccc2O1 (stereo unspecified)	-1.1%
O=C(Cn1nnc(-c2ccccc2)n1)NCc1ccccc1	-11.3%
O=C(CN1CCN(c2ccc(Cl)cc2)CC1)N1CCCC1	57.4% (active)
CCN(CC)c1nc(-c2ccccc2)cc(C(F)(F)F)c1C#N	89.5% (active)
O=C(NC12CC3CC(CC(C3)C1)C2)N1CCCC(CO)C1 (stereo unspecified)	12.4%
CCOC(=O)C1=C(C)NC(C)=C(C(=O)OCC)C1C1=COCCO1	77.4% (active)
CC(C)NS(=O)(=O)c1ccc(OCC(=O)Nc2ccc3c(c2)OCCO3)cc1	40.9%
CCOC(=O)C1CN(S(=O)(=O)c2ccc(F)cc2)C1	8.2%
Cc1ccccc1C(=O)NCCN=C1NS(=O)(=O)c2ccccc21	7.9%
CC(C)c1nc(-c2ccccn2)no1	3.9%
COc1ccc(CCNC(=O)CCn2c(=O)oc3ccccc32)cc1OC	8.1%
O=C(CSc1nc2ccccc2[nH]1)c1cccs1	29.8%
C#CCNc1nc(C(C)C)nc2c1nnn2Cc1ccccc1F	40.2%
CC1(C)Cc2cccc(OCC(N)=O)c2O1	-6.4%
Cc1cc2c(cc1C)N(C(=O)CN1C(=O)c3ccccc3C1=O)C(C)(C)c1ssc(=S)c1-2	78.2% (active)
N#Cc1nc(-c2ccc(OCc3ccccc3)cc2)oc1NCCCN1CCOCC1	41%
N#CCCN1CCN(S(=O)(=O)c2ccc(S(=O)(=O)NC3CC3)cc2)CC1	9.6%
O=C(O)c1cc2ccccc2c(=O)s1	-1.7%
CCCSc1nc(NCc2ccco2)c2c3c(sc2n1)COC(C)(CC)C3 (stereo unspecified)	45.6%
CC(=O)C1C(c2ccc(Cl)cc2)NC(=O)NC1(O)C(F)(F)F (stereo unspecified)	-9.5%
Nc1c(C(=O)NCc2ccccc2)nnn1Cc1cccc(Cl)c1	19.3%
COc1ccc(C2CC(c3ccc(C)cc3)Nc3nc(N)nn32)cc1 (stereo unspecified)	27.3%
CCOC(=O)c1sc(NC(=O)CCN2CCOCC2)c(C(=O)OCC)c1C	40.4%
COc1cccc(N2C(=O)C3CCCN3C2c2ccc(F)cc2)c1 (stereo unspecified)	-9.4%
COC(=O)Nc1ccc(S(=O)(=O)N(C)CC(F)(F)C(F)F)cc1	59.2% (active)

SMILES	inhibition
CCc1ccc(/C=N/NC(=O)c2ccc(OC3CCCC3)cc2)s1	-41.1%
Cn1c(SCC(=O)Nc2cccc(NC(=O)c3cccs3)c2)nnc1-c1ccncc1	89.8% (active)
C=CCSc1nc2ccccc2[nH]1	-21%
C[C@H](NC(=O)OC(C)(C)C)c1nnc(SCC(=O)Nc2ccc(Br)cc2)o1	50.7% (active)
CC(C)c1cc(C(=O)O)n[nH]1	1.1%
COc1ccc(/C=C2\CCCC3C2=NN(C(=O)c2scnc2C)C3c2ccc(OC)cc2)cc1 (stereo unspecified)	83.4% (active)
O=C(Nc1ncc2c(n1)-c1ccccc1OC2)c1ccc(Cl)cc1	25.3%
COc1ccc(OC)c(C(=O)c2coc3ccc(OC)cc23)c1	68.5% (active)
CN1CCN(S(=O)(=O)c2ccc3[nH]cc(C(=O)O)c(=O)c3c2)CC1	2.4%
Cc1cc(OC(=O)c2ccc(Cl)cc2)cc(=O)n1C	32%
CC1CC(C)CN(CC(=O)N2c3ccccc3CCc3ccccc32)C1 (stereo unspecified)	-3.1%
COc1ccccc1C(=O)C(O)c1ccccc1OC (stereo unspecified)	-2.8%
COc1ccc(-n2nnnc2SCC(=O)Nc2ccccc2)cc1	-7.3%
COC(=O)c1sc(NC(=O)c2csc3c2CCCC3)nc1C	-7.3%
COc1ccc(CNC(=O)c2cc3c(=O)n4ccccc4nc3n(CC3CCCO3)c2=N)cc1 (stereo unspecified)	9.5%
COCCNC(=O)c1snc2ccc(Cl)cc12	-11.2%
COc1ccccc1C(=O)N1CCN=C1SCc1cccnc1	58.4% (active)
CCOC(=O)c1c(-n2cnnn2)sc(C)c1C	10.3%
CN(C(=O)C1CCOC1)c1nnc(-c2cccnc2)s1 (stereo unspecified)	0.8%
O=C(Cn1cnc2c(cnn2-c2ccccc2)c1=O)NCc1ccccc1	-7.3%
C[C@@H](Nc1nc(-c2ccccc2)nc2c1oc1ccccc12)C(=O)O	11.2%
CCOC(=O)c1c(C)[nH]c(C)c1C(=O)CSc1nc(N)cc(N)n1	-35.6%
Cc1cc(-c2ccccc2)nc(N2CCC(C(=O)NC34CC5CC(CC(C5)C3)C4)CC2)n1	11.4%
